Assay outcomes as filed in PubChem BioAssay.
Compounds with a hit are over-represented: about 3.4% of the library has one in this group of screens.
hgDAF12 agonist – agonists of H. glycines DAF-12 nuclear receptor; 1.8% of 370,000 active; activation, % at 6.8 µM; HEK293 GAL4-hgDAF12 UAS-luciferase reporter, agonist luminescence; normalized to butyrate control;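 active means activation above a cutoff set at the mean of all screened compounds plus 3 SD, cut at about 10% in these data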;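 further: 0% = DMSO wells and 100% = sodium butyrate wells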
NF-kB neuron act – NF-kB expression increase, human neuronal cells | 1.6% of 190,000 active | NF-kB reporter expression; stronger effect = higher value | AID 1239 | fold change at 12.5 µM; in the data active means fold change above about 3.3
hcDAF12 agonist – H. contortus DAF-12 activation, primary screen | 1.4% of 370,000 active | AID 652067 | HEK293 hcDAF-12 lit1-tk-luc reporter, luminescence; 0% DMSO, 100% Δ7-dafachronic acid | activation, % at 6.8 µM;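 active means activation above the mean of all tested compounds plus 3 SD, cut at about 5.5% in these data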;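 further: 100% = response to 3 µM Δ7-dafachronic acid high control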
APP 5'UTR act – activates APP 5'UTR luciferase reporter; SH-SY5Y APP 5'UTR luciferase reporter, luminescence; zero percent = DMSO vehicle wells; activation, % at 2 µM; 1% of 190,000 active; AID 1276;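 active means activation above a set limit, based on mean plus 3 SD of controls, cut at about 140% in these data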
ssDAF12 agonist – S. stercoralis DAF-12 activation, primary screen; HEK293 ssDAF-12/GRIP1 lit1-tk-luc reporter, luminescence; % of 3 µM dafachronic acid response; activation, % at 6.8 µM; 1% of 370,000 active; AID 652126;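 active means activation above the mean over all tested compounds plus 3 SD, cut at about 0.9% in these data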;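 further: 0% = DMSO-only wells and 100% = 3 µM delta7-dafachronic acid wells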
LXRb hcDAF ctr – LXR-beta agonism as hcDAF-12 counter-screen; AID 743027; activation, % at 6.8 µM; shares compounds with hcDAF12 agonist; 3,400 tested, under 10 active; HEK293 Gal4-LXR tk-luc reporter, luminescence, 24 h; normalized: DMSO 0%, positive control 100%;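 active means mean percent activation of the reporter above a cutoff set as the average over tested compounds plus their standard deviation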
Target sequence (P55055 whole entry, looked up, the tested form may be a part): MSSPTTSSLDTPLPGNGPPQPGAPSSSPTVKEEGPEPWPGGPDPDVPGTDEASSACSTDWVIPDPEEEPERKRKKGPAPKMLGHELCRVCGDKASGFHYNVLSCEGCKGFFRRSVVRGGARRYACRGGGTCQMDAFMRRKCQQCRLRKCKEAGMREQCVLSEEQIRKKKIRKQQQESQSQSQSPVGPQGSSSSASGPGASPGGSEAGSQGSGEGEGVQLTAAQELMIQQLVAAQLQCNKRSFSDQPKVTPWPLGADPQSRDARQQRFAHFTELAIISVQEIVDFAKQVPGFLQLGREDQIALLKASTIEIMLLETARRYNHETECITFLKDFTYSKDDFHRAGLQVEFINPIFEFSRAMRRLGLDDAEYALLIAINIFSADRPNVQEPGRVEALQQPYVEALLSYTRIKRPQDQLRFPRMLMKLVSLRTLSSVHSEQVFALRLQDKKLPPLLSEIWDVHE
hcDAF12 conf – hcDAF-12 agonism, confirmation assay. 61% of 3,400 active. HEK293 hcDAF-12 lit1-tk-luc reporter, luminescence; % of Δ7-dafachronic acid response. shares compounds with hcDAF12 agonist. activation, % at 6.8 µM;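 active means mean activation across triplicate tests above the threshold derived from the earlier primary screen, cut at about 5.5% in these data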;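 further: 0% = DMSO only wells and 100% = 3 µM Δ7-dafachronic acid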
* = called active by the depositor; · = no result given.

SMILES	hgDAF12 agonist	NF-kB neuron act	hcDAF12 agonist	APP 5'UTR act	ssDAF12 agonist	LXRb hcDAF ctr	hcDAF12 conf
CCOC(=O)N1N=C(c2ccc(OC)cc2)CC1(O)C(F)(F)F (centres undefined)	9.2	3.27	7.9*	170.6*	1.8*	1.2	6.4*
Cc1ccc(-n2nc3cc(C)c(N)cc3n2)cc1	11.2*	3.9*	15.4*	120.4	2.5*	1.5	15.8*
O=C(N/N=C/c1cc2c(cc1Cl)OCO2)c1ccc2c(c1)OCCO2	4.1	·	-0.4	·	-0.4	·	·
Cc1ccsc1C=Nc1ccc(O)cc1	·	0.89	·	5.5	·	·	·
CC(C)CCN1CCN(Cc2cc3ccccc3[nH]2)CC1CCO (centres undefined)	-0.3	·	6.9*	·	0.3	-0.2	7.0*
CCOC(=O)c1nc2ccccc2nc1C	-0.5	0.86	6.9*	-1.8	-1.6	-0.3	1.6
Cc1ccnc(NC(=S)NC(=O)c2cccs2)c1	19.1*	3.67*	13.6*	130.1	2.1*	2.0	10.9*
S=C(Nc1ccccc1Br)OCCN1CCCC12CCC(c1ccccc1)CC2 (centres undefined)	-0.8	·	0.8	·	-2.0	·	·
COCCOC(=O)c1[nH]c2c(c1C)C(=O)CC(c1ccco1)C2 (centres undefined)	-3.4	2.31	0.0	-95.5	-0.7	·	·
COc1ccc(CCNC(=O)c2c(N)[nH]c(C(=O)c3ccccc3)c2-c2ccc(N(C)C)cc2)cc1	-0.2	·	-3.2	·	-2.1	·	·
COc1cc(OC)cc(-c2nc3cc(C)ccc3o2)c1	10.1	6.24*	17.3*	114.1	2.3*	0.8	12.6*
Cc1cccc(C)c1NC(=O)COn1nnc2ccc(C(F)(F)F)cc21	-2.9	1.13	-0.6	-3.1	-0.9	·	·
Cc1ccsc1/C=N/NC(=O)c1ccc2c(c1)OCCO2	12.6*	·	8.1*	·	0.8	2.0	11.5*
O=C(Cc1ccc([N+](=O)[O-])cc1)Nc1nccs1	0.3	·	-0.7	·	-0.5	·	·
CC(=O)c1ccc(NC(=O)/C(=C\c2ccccc2)NC(=O)/C=C/c2ccccc2)cc1	-1.5	0.69	-1.9	11.3	-0.9	·	·
O=C(/C=C/c1c(F)cccc1Cl)Nc1cccnc1	10.7*	·	7.1*	·	0.6	0.8	6.8*
COc1ccc(OCc2cc(C(=O)N3CCCC(O)C3)no2)c2ccccc12 (centres undefined)	11.1*	·	7.0*	·	1.2*	0.5	9.2*
CCOc1ccc2nc(NC(=O)c3ccc(C)o3)sc2c1	10.3	·	5.1	·	0.9	·	·
COCCCNC(=O)C[C@H]1C[C@@]2(C(=O)OC)C(=C[C@H](C3CCCC3)O[C@@H]2C)N(Cc2cccc3ccccc23)C1=O	-1.3	·	-4.0	·	-0.8	·	·
COc1cc(/C=N/Nc2ccccn2)ccc1O	12.1*	·	7.3*	·	0.0	0.8	7.6*
COCCn1c(SCC(=O)N2CCCCCC2)nc2c([nH]c3ccccc32)c1=O	2.9	·	7.2*	·	0.3	-0.3	0.3
O=C(Nc1ccc(Br)c(C(F)(F)F)c1)[C@@H]1CC=C[C@@H]2CCN(CC3CC3)C(=O)[C@@H]21	-0.9	·	-1.7	·	-1.7	·	·
CCOC(=O)C1CCN(c2ccc(-c3cccs3)nn2)CC1	1.1	·	-2.6	·	-1.0	·	·
Cc1ccc(NC(=O)c2sc3nc(C)cc(C)c3c2N)cc1	12.4*	·	7.8*	·	-0.2	1.8	9.3*
CCOc1ccc(Br)cc1C(=O)N/N=C/c1cccnc1	0.3	·	0.6	·	-1.6	·	·
SMILES	hgDAF12 agonist	NF-kB neuron act	hcDAF12 agonist	APP 5'UTR act	ssDAF12 agonist	LXRb hcDAF ctr	hcDAF12 conf
CN(C)CCCN1C(=O)c2cccc3cccc(c23)C1=O	3.8	·	4.0	·	-0.3	·	·
COc1ccc(-c2ccc(N3C(c4ccsc4)=Cc4ccc(F)cc4C3c3c[nH]c4ccccc34)cc2)cc1 (centres undefined)	8.6	·	8.5*	·	1.5*	0.1	6.9*
Clc1ccc(OCc2nc(-c3ccncc3)no2)c(Br)c1	12.8*	4.04*	8.3*	250.4*	1.2*	1.2	6.2*
Cc1ccc2nc(NC(=O)COC(=O)CSc3nc(C)cc(C)n3)sc2c1	8.4	1.75	9.6*	22.6	0.2	0.5	8.7*
CCCCOc1ccc(C2=CSC3=NCCN23)cc1[N+](=O)[O-]	1.0	·	-0.9	·	-0.9	·	·
O=C(O)c1cccc(N/N=C/c2cccs2)c1	17.2*	15*	13.3*	-9.0	1.5*	2.1	17.2*
Cc1nn(C(=O)c2cc3sccc3[nH]2)c(C)c1C	10.5*	2.79	8.1*	38.3	0.5	0.6	11.1*
c1ccc(C(Nc2cccnc2)c2ccccc2)cc1	1.1	·	-1.4	·	-0.7	·	·
COC[C@@H]1CCCN1c1ccc2c(c1)O[C@H]1CCN(C1)S2(=O)=O	-1.7	·	-0.4	·	-1.4	·	·
CCCC(=O)Nc1cccc(-c2nc3cc(C)c(C)cc3o2)c1	6.6	3.05	7.2*	134.6	-0.1	0.9	3.6
COc1ccc(CNC2CCC23CCC(C)CC3)cc1OC (centres undefined)	-0.7	·	-0.9	·	-1.2	·	·
C[C@H]1COc2c3ccc(I)cc3nn21	5.7	·	0.4	·	0.2	·	·
Cc1nnc(SCC(=O)Nc2ccccc2NC(=O)CSc2nnc(C)s2)s1	-1.3	1.15	3.2	8.7	-1.0	·	·
COc1ccc(-c2nc3ccccc3c(=O)[nH]2)cc1	12.8*	·	7.4*	·	0.4	1.1	8.4*
Fc1ccccc1/C=C/c1ccc2ccccc2n1	14.9*	6.73*	19.6*	195.5*	2.2*	1.2	13.4*
CC(C)CN1C(=O)[C@]2(CC(=O)N(C)C2c2ccccc2)c2cc(-n3cc(CCCC#N)nn3)ccc21 (some centres undefined)	-0.1	·	3.1	·	-1.1	·	·
COc1ccc2nc(NC(=O)c3cccs3)sc2c1	12.1*	·	6.7*	·	0.3	1.7	7.2*
Cc1ccc(NC(=O)c2oc3ccccc3c2C)nc1	12.6*	·	8.5*	·	3.3*	1.1	15.8*
CC(C)CNC(=O)OCc1cn(Cc2cccc(Cl)c2)nn1	-4.0	·	-1.6	·	-1.1	·	·
COc1ccc(CSc2nnc(SCC(=O)Nc3ccc4c(c3)OCO4)s2)cc1	2.7	·	-1.4	·	-1.2	·	·
Cc1cc(NC(=O)CSc2c(C)[nH]c3ccccc23)no1	4.4	1.05	6.8*	-2.5	1.1*	-0.1	0.8
O=C(CSc1nnc(-c2ccccc2O)o1)N1CCOCC1	5.9	·	11.4*	·	0.8	0.4	2.1
O=C(COc1ccc(Cl)cc1Cl)Nc1ccc(Cl)cn1	11.2*	4.5*	8.8*	180.8*	0.5	1.6	8.1*
Cn1c(=O)c(C(=O)CN2CCc3ccccc32)c(N)n(Cc2ccccc2)c1=O	3.5	0.79	8.0*	4.8	0.6	-0.3	2.5
